Results as given in the supplement of paper PMC3334620.
Over roughly 33,000 sequences, “E-score (-0.5 to 0.5)” has its median near -0.0014; the highest 2% begin near 0.25. For the sample, the highest values were picked, then their nearest neighbours and some sequences at random.

Target: T1, Cad1 (UniProt P24813)
T1 sequence: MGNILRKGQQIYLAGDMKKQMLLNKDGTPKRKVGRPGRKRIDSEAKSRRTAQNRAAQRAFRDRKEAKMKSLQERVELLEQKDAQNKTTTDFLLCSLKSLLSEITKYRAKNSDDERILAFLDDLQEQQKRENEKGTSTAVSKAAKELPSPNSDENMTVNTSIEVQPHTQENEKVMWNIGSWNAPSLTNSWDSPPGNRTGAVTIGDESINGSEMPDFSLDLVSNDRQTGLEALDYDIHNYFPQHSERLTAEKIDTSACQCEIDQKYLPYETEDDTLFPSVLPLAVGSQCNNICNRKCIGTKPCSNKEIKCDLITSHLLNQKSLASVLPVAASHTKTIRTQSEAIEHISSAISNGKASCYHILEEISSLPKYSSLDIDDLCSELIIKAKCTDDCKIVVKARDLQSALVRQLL
Experiment: PBM E-score (8-mer binding enrichment) (E-score (-0.5 to 0.5)); higher = stronger / more preferred TF binding
Conditions: protein concentration: 100 nM; construct: GST-full length
Method in brief: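 Each ungapped eight-base word and its reverse complement, pooled, received an E-score from the Universal PBM Analysis Suite. Underlying scans, normalised with masliner, recorded fluorescent anti-GST bound to GST-tagged yeast transcription factors. These were applied at about 100-200 nM to universal all-10-mer Agilent arrays double-stranded by primer extension.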

Sequence	PBM E-score
ACAAATAC	0.271
CTGATTAA	0.362
ATGTCACA	0.306
GTTAATTA	0.23
CGACAAAA	0.136
GGCAACCC	-0.174
ATATCAAA	0.0329
TCGCGTAA	0.19
CCCCGCCC	0.114
TAATCTCA	0.0993
CTTATTAA	0.42
TGGAGAAA	-0.151
CTTCTGAA	0.0469
GTTTATGA	0.142
AATTAGTC	0.346
TACTAATA	0.285
CATATATA	0.164
CACGACAG	0.0344
AATTAGAG	0.0346
GGAAGACA	-0.0527
AATCGATA	0.288
CTGCTGTC	-0.0811
AAAAGCGC	0.0216
AGATTACC	0.107
GCGCAGTA	0.149

Sequence	PBM E-score
CCATATGA	-0.0943
TGATTAAA	0.123
CGTCGACG	0.103
CAGCAATA	0.188
GACACTGC	-0.0407
CAACTAGG	0.079
ATTACGAG	0.0536
CACATGTA	0.109
CCGGTCTC	-0.161
GGCGGTAC	-0.0694
CACGCCTC	-0.0988
AATAAATC	-0.0137
ACACTATC	0.115
CGCATATA	-0.0685
ATACCATG	-0.0699
CGCGCGTA	0.152
GTGCGGAA	0.0803
TCGATCGA	0.27
AGCTATTC	-0.215
CACGTTTC	-0.176
ACGCATTA	0.145
CACTGTAA	0.00669
CAACGTTG	0.263
ATGCCAAT	-0.0122
CTGACATA	0.205

Sequence	PBM E-score
CAATTTCA	0.0182
ACCTAATA	0.137
TAAACGTA	0.172
CTATATAC	0.27
ACCTCGGG	-0.173
TAGCGCCA	0.0297
CCGCTTAC	0.184
ATAAGCGG	0.0934
CGTTCGTC	0.248
CAATTCGC	0.322
AATTATAG	0.0146
CAAAAGAC	-0.00184
ACTGTAAG	0.167
AAATCGAA	-0.156
TATTTTAA	0.107
TATACCAA	0.0311
CCTTATAG	-0.219
TATCTTCA	-0.0564
AAATATTA	0.298
AGCTTACA	0.351
GAAATCGA	0.0829
AACTAAAG	0.2
ACAAACAG	0.0175
AGCGATTC	-0.021
GATCAACA	0.131

Sequence	PBM E-score
GGATGCAC	-0.0779
ACAATACA	0.0445
ACCTCCGC	-0.116
AGCGCGTA	0.284
AGATTAAT	0.16
CAATCCTA	-0.015
TCTTACAA	0.0371
ACAGTCCC	-0.188
CATAATCA	0.175
ACTACTAT	0.253
CGCGCGAA	0.175
CCTCTGCG	-0.147
ATATTAAC	0.224
CTTGGCTC	-0.149
AATAAAGA	0.195
CATCTGGA	-0.165
AATTAGGA	0.0377
ATGCCGTC	-0.0686
GCATAAGA	0.108
GAACCTGC	-0.018
AGGCATTA	-0.16
CGACCCGC	0.0365
ACAAGAAT	0.00675
CTATCATA	0.148
AACCAATC	0.0878

Sequence	PBM E-score
CGTGATCA	0.123
CGCGATTC	0.268
ATAATTTC	0.154
ATGTAAGA	0.227
TTGCACAA	0.0972
GTACGCAA	0.0953
ATTACAAT	0.104
AGGGGGAA	-0.248
ATGAGTAA	0.286
ACTACTAA	0.158
CTTATACC	0.0668
ACCAAGGC	-0.0921
CGCACCGA	-0.0919
CTAACTGC	-0.0676
CCGAAGAG	-0.0285
GCGCGCGA	0.265
AATTAAGT	0.181
CTTACAAG	0.0333
CTTTCATC	0.0102
CCCACGGA	-0.117
TCATATAA	-0.00059
AAAGCCTC	-0.186
CCTTGGGA	-0.00782
AACGCGAA	0.298
GCGAAATA	-0.0552

Sequence	PBM E-score
TCATGACA	0.301
ATTAGTGC	0.353
AATCGGAT	0.283
TAATGATA	0.251
GGCCTTAC	-0.166
TTAGTAAA	0.339
ATTATGTG	0.25
CTGAGGCC	-0.0469
AATAACGC	-0.0922
CGCTGACA	0.297
ACTAATCT	0.135
CACGGATA	0.22
GCTTACGA	0.258
AGTACCTG	-0.0799
GTAATTTA	0.267
AAGTGGAA	-0.0197
AACAATAC	0.135
CCCGTATC	-0.15
GCGATCGC	0.241
ATTAAAAA	0.221
CAGATCGC	-0.038
AAATATAT	0.305
ATTCCCGG	0.296
TCGGAACA	0.268
ATATCCCA	0.0408

Sequence	PBM E-score
AGTAATAT	0.346
GATTGCAA	0.117
AAGCGACT	-0.0195
AGCGCGCG	0.311
AGCGCGCT	0.152
ACGGAAAC	-0.0435
ACTTCAGG	-0.041
CATTACAA	0.277
ATGAACGA	0.111
AATACTAT	-0.0768
ACATTGGT	0.0584
ACTAGTTG	-0.0546
AGGGTTGA	-0.0586
GGGATGCA	-0.167
ACGCCTAT	-0.161
GATTAAGA	0.18
CACACAGC	0.107
ACAACGAA	0.145
AAATTAAT	0.288
CGCATAGA	0.0454
GACAAGAA	0.0396
GAGACGTA	-0.0175
CAACATAA	0.255
GTGACTAA	0.37
CCGCAGAA	0.179

Sequence	PBM E-score
ATGTAAGG	0.0288
GCAAAAGA	-0.0108
ATTAGATA	0.211
AACGCCAT	-0.0315
AGAATCGA	0.0389
GTATTCAA	0.14
AACCCGTG	-0.317
GGTGCTGA	-0.0741
CAACGCGA	0.157
ACACGCGG	0.0311
CCTTGTAA	0.049
AATCTGGC	-0.102
GGTCTCAA	-0.0801
ATTACAAA	0.425
CACTAGAC	-0.0989
ACGGGATC	-0.0506
ATTGCTAG	0.014
ACACGCCC	-0.0578
ACTAATAG	0.325
TCTTATCA	0.267
CCAAATTA	0.107
GAACATAC	0.0334
AACCGCTT	0.0439
ATCGCGAA	0.243
AGCTATTA	0.0722

Sequence	PBM E-score
ATTCCGGA	0.254
GATTGACC	-0.149
TAATTATA	0.306
CAAGCGCC	-0.119
CGGTTGGC	0.0738
TGAAAACA	0.131
GCCCACAA	-0.153
ATTAGAGC	0.041
AATCCCAG	0.0625
ACGCAGGG	-0.155
CACTTAAC	0.00927
ATCAACCC	0.0896
AGATGGAG	-0.0255
CAATCAAC	0.228
ATTACGAA	0.327
CTTAGTCC	-0.0572
ACTTCCAC	0.00186
ACCACTAT	0.0199
ACCGATGG	-0.143
CCACGTGC	0.00023
ACGTAAGC	0.287
AGTCACTA	0.0232
AGTACGAA	0.22
GTAGATCA	0.0116
GAACTTCA	0.066

Sequence	PBM E-score
TATTATAA	0.185
AATGGTGC	-0.131
TATACTAA	0.107
GGCGCTCA	0.149
CCGGACTA	-0.0508
CCTTATCA	0.257
CCAAAAAC	0.116
AGGCCGAA	-0.0603
AAGCGCTG	0.212
AAGTGGCA	-0.0104
CCGATTGA	0.144
ACGGAGAC	0.128
CAAATTTC	0.201
CTAAATTA	0.2
CAGCCACC	-0.0873
AAGCGCGG	-0.0419
CCCGCGGG	0.0407
AAGATAGA	0.0137
CAGCATAA	0.169
CCATAAGA	-0.0777
AAACGGAC	-0.00593
AATAAGAA	0.252
ATTTATAA	0.341
CAACCGCC	-0.23
GTTAGTTA	0.155

Sequence	PBM E-score
GGCTCCAC	-0.182
CGTAGATA	0.113
ACACGAAT	0.0874
GTGACAAA	0.229
CCAATTAG	0.223
CGAACCGC	-0.0247
ATGAGGAC	-0.0183
TATTAACA	0.25
AGCCCATA	-0.0468
CATGCATC	0.148
AGAGACGG	0.0418
ACACGCGT	0.258
ACGAATAT	0.268
AGAAAGCC	-0.051
CTAATCAG	0.227
CACTAATC	0.262
GTGTCACA	0.252
CATAGGGC	-0.163
TCGGGGAA	0.0236
ATACATAA	0.12
AGAAAAGA	-0.0414
ACCAAAAA	0.278
GACAAGCA	-0.021
GGGTGGCA	-0.124
ATTGATTA	0.286

Sequence	PBM E-score
AATCCGAT	0.25
CAAATTTG	0.33
GTGACCAA	0.0231
TCATATCA	0.0259
GTGAGTAA	0.129
ATCCCTTG	-0.131
AATCCGAA	-0.0355
GCGGGTAC	0.0345
CTCGGGCA	0.0974
GTATAAAA	0.18
GGACAAAA	0.0884
ACTAATAT	0.302
CTAGATAG	0.0131
CGCTATTA	0.253
CATAAATA	0.171
AAAGGACA	-0.0819
ACATTATC	0.274
ATCGCGAG	0.264
AGTTGAGA	-0.0203
GATAATTA	0.297
ATCGTTCA	0.0567
ACCGTATA	-0.00739
GCCCTCCC	-0.19
ATGATTAC	0.192
CACACTCG	0.0692

Sequence	PBM E-score
CAATTTAA	0.156
AATTCGGT	0.266
AGACGTCA	-0.096
ATTTCCAA	-0.03
CGCGTTAC	0.139
CGCCGGCC	-0.124
AATCGGAA	0.211
TAGCGCAA	0.207
AACACAGC	0.281
ACAATTAT	0.267
CTAAAATA	0.0866
CGCCCAGC	0.0197
ACAGCATG	-0.053
ATAAGAAT	0.284
AACTAATT	0.217
AATTATGT	0.167
GCCTTATA	-0.0929
GAAATTCA	0.169
CCATGCAG	-0.0439
CACGAACA	0.249
TCATGTCA	0.139
GTCCGGAC	0.319
ACACTTTA	0.0868
CCATCCAG	-0.0345
GGAAAGAA	-0.177

Sequence	PBM E-score
CTCGCGAG	0.279
TAATCGGA	0.152
CCCTATAG	-0.143
GCGCGAAA	0.308
ACCCTCTA	-0.192
ATACTCTA	-0.0262
CTACCTAA	0.0375
AGGTAAAT	-0.00978
ACCATCAG	-0.00772
CATCAAGA	0.0115
ACTCGCAT	0.101
AGCTCCAG	-0.181
ATTGAGTC	0.0114
AGGGGCGC	-0.103
GATTAATC	0.355
GAACGAAA	-0.0129
CTGGAGGA	-0.121
CTTTGTCA	0.278
ATTCGTTA	0.158
TAATTACA	0.265
ACGAAAAA	-0.045
AAGGTGAG	-0.192
CTCAATTC	0.066
CCCCTAAC	-0.15
